Screens deposited in PubChem by Broad Institute.
Shown are actives, neighbours in structure and some others; about 3% of the full set was active somewhere.
MITF TRPM1 HTS = activators of MITF-driven TRPM1 promoter activity in SK-MEL-5 cells; SK-MEL-5 TRPM1-promoter luciferase, 24 h; % of positive control, neutral wells = 0; activation, % at 12.5 µM; actives 0.75% (n = 300,000); AID 588334;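 active = mean activation of at least 80% with every replicate also reaching 80%; inconclusive = mean reaches 80% but some replicate falls short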;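 also: 0% = neutral control wells and 100% = parthenolide positive control wells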
Wnt act = activates Wnt/beta-catenin signaling in a reporter cell assay | activator, plate reader | activation, % at 9.35 µM | actives 1.2% (n = 300,000) | AID 743398; in the data active = activation above about 30%, passing the limit was not always enough; inconclusive = no clear call, values can overlap the other calls;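 also: 0% = neutral control wells and 100% = positive control wells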
C2C12 statin = suppressors of simvastatin-induced myotoxicity in C2C12 myotubes; ATP luminescence, 48 h; scaled: DMSO 0, geranylgeraniol control 100; rescue of ATP level, % at 7.49 µM; actives 0.78% (n = 330,000); AID 602340;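 active = mean ATP rescue above about 67%, or every replicate alone reaching that limit, limit read from the data, passing the limit was not always enough; inconclusive = no clear call, values can overlap the other calls; inactive = mean under the limit and some replicate under it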;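 also: myotubes were challenged with 10 µM simvastatin during compound exposure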
esBAF inh = SWI/SNF esBAF complex inhibition. mouse ES cells, Bmi1-luciferase knock-in reporter, 24 h; 100% = twice the neutral-well signal. reporter increase, % at 12.5 µM. actives 2% (n = 350,000); in the data active = activation above about 40%; inconclusive = no clear call, values can overlap the other calls;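 also: 0% = median of the plate's neutral control wells and 100% = double that signal; a rise in the Bmi1 reporter signal indicates esBAF inhibition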
Ring1 derepress = de-represses Ring1 in mouse ESCs, confirming esBAF inhibition; AID 743176; mouse ESC E14, Ring1 mRNA RT-qPCR fold change; 550 tested, under 10 active; shares compounds with esBAF inh; fold change at 33 µM;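 active = Ring1 gene expression raised more than 2-fold over untreated cells in both replicates at either tested dose; inconclusive = only one replicate above 2-fold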;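 also: Ring1 transcript normalised to actin housekeeping signal by TaqMan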
esBAF Fgf4 qPCR = represses Fgf4 in mouse ESCs, confirming esBAF inhibition; shares compounds with esBAF inh; mouse ESC E14, Fgf4 mRNA qPCR fold change; active compounds read low; Fgf4 expression fold change at 33 µM; actives 4% (n = 550); AID 743177;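 active = Fgf4 expression under 0.8 fold of control in both repeat measurements at one or both tested doses; inconclusive = under 0.8 fold in just a single repeat measurement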;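 also: Fgf4 transcript normalised to actin in duplex TaqMan qPCR; cells exposed to compound for 24 h before lysis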
Bmi1 derepress = confirmation of esBAF inhibitors: Bmi1 de-repression in mouse ESCs; shares compounds with esBAF inh; mouse ESE14 ES cells, Bmi1 mRNA qPCR fold; active compounds read high; fold change at 33 µM; 550 tested, under 10 active;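 active = Bmi1 expression fold change above 6 at either tested concentration, seen in replicate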;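 also: higher fold means more Bmi1 de-repression and stronger esBAF inhibition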
A549 tox SP = kills or reduces viability of A549 cells; shares compounds with esBAF inh; A549 cytotoxicity, plate reader; cell viability change % (negative = cytotoxic), % at 25 µM, hits read low; 550 tested, under 10 active; call rule not given here
HepG2 tox SP = cytotoxicity in HepG2 cells; plate reader; active compounds read low; actives 4% (n = 550); shares compounds with esBAF inh; activity change, negative = inhibition, % at 25 µM; in the data active = activity change below about -50%
HEK293 tox SP = cytotoxicity in HEK293 cells. shares compounds with esBAF inh. plate reader. activity change, negative = inhibition, % at 25 µM, hits read low. actives 3% (n = 550). AID 743190; in the data active = activity change below about -38%, passing the limit was not always enough
* marks the source's active call; other numbers are inactive results; ? = inconclusive; nt = no result given.

SMILES	MITF TRPM1 HTS	Wnt act	C2C12 statin	esBAF inh	Ring1 derepress	esBAF Fgf4 qPCR	Bmi1 derepress	A549 tox SP	HepG2 tox SP	HEK293 tox SP
Cc1ccc(N=Nc2cc(C)ccc2O)c(C)c1	52	17	3	87*	1.1	?	1.7	-8	-50*	-14
Cc1ccc(NC(=O)c2ccnc(C(C)(C)C)c2)cc1	nt	18	-4	71*	1.2	0.93	1.6	1	-47	-13
CN(Cc1ccccn1)C(=O)c1cc(COc2ccc(F)c(F)c2)on1	nt	2	6	73*	1.1	0.97	1.1	-13	-13	-16
CN(C)c1ccc(CNc2nc3cc(-c4ccc(F)cc4)sc3c(=O)n2C)cc1	nt	24	0	77*	0.98	0.92	2	-3	-2	-26
Cc1ccc(C)c(CSc2nnc(-c3cccnc3)o2)c1	3	nt	3	0	nt	nt	nt	nt	nt	nt
O=C(c1ccncc1)N1N=C(c2ccc(Cl)cc2)CC1c1ccccc1O (centres undefined)	65	18	7	80*	1.4	0.83	1.6	12	24	5
CC(=O)Nc1ccc2nc(SCC(=O)Nc3ccc(N4CCOCC4)c(Cl)c3)sc2c1	nt	?	-2	48*	0.77	0.86	1.4	-6	-10	-6
CN(C)/C=C1/N=C(c2ccccc2)OC1=O	nt	0	-6	15	nt	nt	nt	nt	nt	nt
Cc1ccc(O)c(CNc2cccc(C)n2)c1	8	1	11	15	nt	nt	nt	nt	nt	nt
CC(O)(c1ccccc1)c1nc(-c2cccc(C(=O)O)c2)cs1 (centres undefined)	nt	27	12	69*	1.1	0.83	1.2	-9	2	-14
Cc1cccc(C2(c3cccc(C)c3)CC2C(=O)NCC2CCCO2)c1 (centres undefined)	-3	-3	nt	nt	nt	nt	nt	nt	nt	nt
COc1ccc(-c2cnc3c(c2)C(=O)N([C@@H](C)CO)C[C@@H](C)[C@@H](CN(C)C(=O)Cc2ccncc2)O3)cc1	nt	nt	-8	-7	nt	nt	nt	nt	nt	nt
C[C@@H]1CN([C@H](C)CO)S(=O)(=O)c2ccc(-c3ccncc3)cc2O[C@@H]1CN(C)C(=O)C1CCCCC1	nt	nt	-24	6	nt	nt	nt	nt	nt	nt
CCCCC(=O)N1CCN(c2nc3ccc(Br)cc3s2)CC1	10	2	3	35	nt	nt	nt	nt	nt	nt
O=C(CCN1C(=O)/C(=C/C=C/c2ccccc2)SC1=S)Nc1cccnc1	52	21	-30	67*	1.2	0.59*	4	-10	-5	-5
C[C@@H]1CCCCO[C@@H](CN(C)C(=O)C2CCCCC2)[C@H](C)CN([C@@H](C)CO)C(=O)c2cc(NC(=O)Nc3ccc4c(c3)OCO4)ccc2O1	nt	nt	nt	20	nt	nt	nt	nt	nt	nt
Clc1ccc(C=NN2CCCCCC2)cc1	69	?	-2	82*	1.3	1.1	1.7	-9	-14	-5
COc1cccc(N(C(=O)c2cccs2)c2nc3ccccc3s2)c1	65	nt	-40	59*	1.4	0.97	2.9	-1	-10	-13
C[C@@H]1CN([C@H](C)CO)C(=O)c2cc(NC(=O)CCC(F)(F)F)ccc2O[C@H]1CN(C)Cc1ccc(-c2ccccc2)cc1	nt	nt	27	4	nt	nt	nt	nt	nt	nt
C[C@H]1CCCCO[C@H](CN(C)C(=O)Cc2ccccc2)[C@@H](C)CN([C@@H](C)CO)C(=O)c2cc(NS(=O)(=O)c3ccc(Cl)cc3)ccc2O1	nt	nt	nt	-3	nt	nt	nt	nt	nt	nt
OC(c1ccccc1)c1nc(/C=C/c2ccccc2)cs1 (centres undefined)	nt	2	-6	59*	1.6	?	1.6	6	-5	-6
COc1ccc(NC(=O)Nc2ccc3c(c2)C(=O)N([C@H](C)CO)C[C@@H](C)[C@H](CN(C)S(C)(=O)=O)OCCCC[C@@H](C)O3)cc1	nt	nt	nt	1	nt	nt	nt	nt	nt	nt
O=C(Nc1ccc(Cl)c(Cl)c1)Nc1ccccc1O	nt	10	-8	74*	1.7	?	1.7	5	-5	4
O=C(NCc1ccco1)C(c1ccncc1)N(C(=O)Cc1cccs1)c1ccccc1 (centres undefined)	12	-8	-3	11	nt	nt	nt	nt	nt	nt
Cc1oncc1C(=O)Nc1ccc2ccccc2c1	22	10	4	10	nt	nt	nt	nt	nt	nt
